# Screening results as filed in PubChem.
# RTF Ca sens inh – cardiac RTF calcium sensitivity inhibitors, primary screen, biochemical, IANBD-TnC fluorescence, EC70 calcium; Troponin I, cardiac muscle (Homo sapiens) + Troponin T, cardiac muscle (Homo sapiens) + …; inhibition, % at 7.15 µM; IANBD-labeled cardiac RTF, Ca2+ fluorescence; hit rate 0.12% among 340,000;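 active = inhibition above the mean inhibition of all tested compounds plus 3 SD, cut at about 17% in these data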;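 note: assay run at fixed EC70 calcium of 1.6 mM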
# LANA-H2A inh – blockers of LANA interaction with H2A/H2B – biochemical, FP readout, HTS, primary screen | Protein LANA1 (Human herpesvirus 8 type P (isolate GK18)), Q9QR71 | inhibition, % (concentration not given with the values) | cell-free LANA-H2A/H2B peptide, fluorescence polarization | hit rate 0.6% among 320,000; in the data active = inhibition mostly above about 10%, no sharp cut-off; inactive = mostly below about 6.7%
# eLon inh – inhibitors of E. coli Lon protease, primary screen, biochemical, fluorescence polarization | inhibition, % at 7.94 µM | hit rate 0.42% among 360,000 | P0A9M0 | AID 602123, 2011 | purified E. coli Lon protease; in the data active = inhibition above about 13%, passing the limit was not always enough;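 note: 0% = enzyme with probe and DMSO and 100% = no enzyme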
# C-LANA FP – inhibitors of KSHV C-LANA binding to DNA, primary screen, biochemical, fluorescence polarization, FAM-LBS DNA, MBP-C-LANA, single point | Kaposi's sarcoma herpesvirus LANA C-terminal domain (residues 932-1162) DNA binding | inhibition, % at 9 µM | hit rate 0.078% among 340,000 | AID 504423, 2011;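 active = highest replicate inhibition at or above 60% at 9 µM, even if other replicates fall short; inactive = all replicates below 60% inhibition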;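 note: 0% = neutral control wells and 100% = 4 µM acridine orange control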
# cardiac RTF act – cardiac RTF calcium sensitivity activators, primary screen, biochemical, IANBD-TnC fluorescence, EC20 calcium; Troponin I, cardiac muscle (Homo sapiens) + Troponin T, cardiac muscle (Homo sapiens) + …; activation, % at 7.2 µM; AID 493008, 2010; hit rate 0.24% among 340,000; IANBD-labeled TnC RTF fluorescence at EC20 calcium; 0% EC20 calcium, 100% full calcium;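 active = activation above the mean over all tested compounds plus 3 SD, cut at about 30% in these data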;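 note: rise in fluorescence read as greater calcium sensitivity of cardiac thin filaments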
# Keap1-Nrf2 PPI – Keap1-Nrf2 protein-protein interaction inhibitors, primary screen, biochemical, fluorescence polarization, single point; Kelch-like ECH-associated protein 1 (Homo sapiens), Q14145; inhibition, % at 9.4 µM; Keap1 Kelch-Nrf2 peptide fluorescence polarization, 1536-well; hit rate 0.15% among 340,000; in the data active = inhibition above about 12%;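 note: human Keap1 Kelch domain with fluorescein labeled Nrf2 9mer peptide probe; 0% = neutral control wells and 100% = peptide positive control; higher means more block of Keap1 binding to Nrf2 peptide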
# Target sequence (Q14145 whole entry, looked up, the tested form may be a part): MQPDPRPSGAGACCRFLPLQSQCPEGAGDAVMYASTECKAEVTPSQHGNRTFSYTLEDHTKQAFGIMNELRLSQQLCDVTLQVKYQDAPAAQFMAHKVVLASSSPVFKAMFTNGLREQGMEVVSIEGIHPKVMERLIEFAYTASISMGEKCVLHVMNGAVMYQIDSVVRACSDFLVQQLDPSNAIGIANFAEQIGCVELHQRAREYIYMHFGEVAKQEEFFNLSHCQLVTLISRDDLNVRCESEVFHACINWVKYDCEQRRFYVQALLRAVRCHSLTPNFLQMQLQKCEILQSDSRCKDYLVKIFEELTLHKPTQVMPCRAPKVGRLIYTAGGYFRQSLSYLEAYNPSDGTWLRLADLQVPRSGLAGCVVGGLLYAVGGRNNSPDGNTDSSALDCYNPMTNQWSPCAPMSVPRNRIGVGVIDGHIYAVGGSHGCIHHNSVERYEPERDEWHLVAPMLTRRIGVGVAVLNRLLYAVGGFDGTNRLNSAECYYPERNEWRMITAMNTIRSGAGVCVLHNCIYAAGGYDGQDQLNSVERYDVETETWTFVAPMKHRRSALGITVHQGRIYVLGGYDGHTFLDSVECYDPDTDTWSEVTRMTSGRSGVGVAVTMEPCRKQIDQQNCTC
# * = called active by the depositor; i = inactive; . = not tested or not shown; + = active, no number. Most compounds without a hit are left out; they make up all but 1.3% or so of the library.
SMILES,RTF Ca sens inh,LANA-H2A inh,eLon inh,C-LANA FP,cardiac RTF act,Keap1-Nrf2 PPI
CCCN(CCC)C(=O)C1CC(=O)OC12CCCCC2 (stereo unspecified),.,13*,-6,0,.,2
CCOc1ccccc1-c1c2cc(O)c(=O)cc-2oc2cc(O)c(O)cc12,i,.,176*,158*,+,+
COc1ccc(-c2cnc(N)nc2-c2ccc(OCc3ccccc3)cc2O)cc1,0,-3,-3,0,-1,3
CCCN1C(=O)S/C(=C/c2ccc(N3CCOCC3)o2)C1=O,-202,-72,i,-15,189*,-142
O=[N+]([O-])c1c(NCCCO)cc(Sc2ccc(Cl)cc2)c2nonc12,-4,4,-2,0,5,3
COCCNC(=O)c1cc(OC)c(OC)cc1[N+](=O)[O-],3,-2,-1,0,-1,1
O=C(NNC(=O)c1ccccc1Br)c1cnccn1,-7,-5,-10,2,3,-6
C[C@]12CCC3c4ccc(O)cc4CCC3C1CC/C2=N\N (stereo partly specified),-4,1,2,1,10,-4
CC1Sc2ccc(S(=O)(=O)CCC(=O)N3CCN(c4ccccc4)CC3)cc2NC1=O (stereo unspecified),-6,-14,0,-1,-1,0
C/C(=N/NC(=O)CNC(=O)/C=C/c1ccccc1)c1ccco1,0,1,-12,3,-1,-1
O=C1CC(c2ccc(O)c(O)c2)Oc2c1ccc(O)c2O (stereo unspecified),-1,13,-9,97*,-6,-2
Cc1cc(C(=O)OCC(=O)NCc2ccco2)c(C)n1-c1ccc(F)cc1,-2,45*,1,0,-6,-6
Cn1c(=O)c2c(nc(Br)n2C/C=N/NC(N)=S)n(C)c1=O,.,3,11,.,.,.
O=C(CSc1ccc2nnc(-c3cccnc3)n2n1)Nc1ccc(F)cc1,1,31*,1,0,-5,0
CN(CC(=O)Nc1cccc(F)c1)C(=O)c1cn(-c2ccccc2)nc1-c1ccc(Cl)cc1,-10,156*,-1,0,-2,0
CCCC(=O)Nc1ccc(NC(=O)c2ccccn2)cn1,8,39*,1,0,-3,-3
Cc1ccccc1C(=O)Nc1sc2c(c1C(=O)O)CCC2,-6,17*,4,-1,6,-1
Cc1cccc(NC(=O)CCS(=O)(=O)c2cccc3nonc23)c1C,-20,2,-3,0,-2,2
N#Cc1cc(C(=O)c2ccccc2O)cn(-c2nccs2)c1=O,-78,-5,-249,25,62*,-22
Cc1ccc(CN2CC[C@H]3C=CCc4cccc(c43)C2)cc1,-1,1,-4,0,2,-5
Cc1ccc(NC(=O)c2cccc(NC3=NC4CS(=O)(=O)CC4S3)c2)cc1C (stereo unspecified),-5,24*,-4,-1,10,2
CCOC(=O)c1ccc(N=c2scc(C)n2CC)cc1,0,43*,-1,0,5,-2
COc1ccc(NC(=O)CN2C(=O)NC3(CCCCC3C)C2=O)cc1S(=O)(=O)N1CCOCC1 (stereo unspecified),-6,1,-4,4,-1,0
CSCC(O)Cn1[nH]c(=O)c2cc(Cl)c(Cl)cc2c1=O (stereo unspecified),-10,16*,6,0,17,-5
